The source of these data is PubChem BioAssay (NCI).

Structures are written as SMILES. This is part of a sample that, as a whole, favours compounds with a hit. Of some 83,000 tested, about 20% had one in any assay.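 Cell lines were cultured in 96-well plates, exposed to a single compound concentration, and assessed for percent growth 48 hours later.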 The source made the active and inactive calls. Rule for the calls: active = growth percent below 10; inactive = the rest.

In the assay the test system is HOP-62 NSCLC. In words: NCI-60 one-dose screen, 48 h (100 = growth as untreated, 0 = no growth, -100 = all killed). The settings on record: 10 µM.
On to `COC(=O)CC1CC1C1Cc2c(nc(N(C)S(C)(=O)=O)nc2C(C)C)-c2ccc(F)cc21` (configuration not stated), for which the growth was 109% (inactive).

In the case of `CN1CCN(c2ccc(Nc3nc(N4CCN(S(=O)(=O)c5ccc(Cl)cc5)CC4)c4sccc4n3)cc2)CC1`, the growth was 71.4% (inactive).

Regarding `Cc1ccc(-c2ccc(SCC(=O)Nc3ccc(Cl)c(C(F)(F)F)c3)nn2)cc1`, the growth was 30% (inactive).

For `Oc1ccc(/C=C2\CCCc3cc4ccc(O)cc4[o+]c32)c(O)c1`, the growth is 44.7% (inactive).

Turning to `O=C(Nc1ccc(F)c(Cl)c1)c1cc(-c2ccc(F)cc2F)ccc1O`, the growth is -13% (active).

Regarding `CCN1CCN(c2ccc(NC(=O)Nc3ccc4c(c3F)CCN4c3ccnc(C(=O)NC)c3)cc2C(F)(F)F)CC1`, the growth is -49.3% (active).

On to `O=C(CS(=O)(=O)c1oc(-c2ccc(Cl)cc2)nc1S(=O)(=O)c1ccccc1)N1CCCC1`, for which the growth was 93.5% (inactive).

Turning to `C=C(C)[C@@H]1CC[C@]2(C)[C@H](CC=C3[C@@H]4CC(C)(C)CC[C@]4(C(=O)N4CCOCC4)CC[C@]32C)[C@@]1(C)CCCN`, the growth was -90.6% (active).

`COc1ccccc1C(=O)NNC(=O)CSc1nc2c(c(=O)[nH]1)CCCC2`: the growth is 93.5% (inactive).

With `Cc1ccc(/C(N)=N/c2sc(-c3ccccc3)nc2-c2ccccc2)cc1`, the growth is 101% (inactive).

With `O=C(COc1ccc(NC(=O)Nc2ccc(Cl)cc2)cc1)N=Nc1c(O)[nH]c2ccc([N+](=O)[O-])cc12`, the growth was 35.7% (inactive).

Regarding `COc1cc(/C=C/C(=O)c2cc(OC)c(OC)c(OC)c2)ccc1Oc1nc(Nc2ccc(F)cc2)nc(N(C)C)n1`, the growth was -44.5% (active).

With `Cc1ccc(CSc2nc(-c3ccc(F)cc3)c(C#N)c(=O)[nH]2)cc1`, the growth was 102% (inactive).

Take `CCCn1c(O)c(N=Nc2nc(-c3cc4ccccc4oc3=O)cs2)c2cc(Br)ccc21`: the growth is 94.8% (inactive).

As for `CN1CCN(Cc2ccc(NC(=O)c3cncc(C#Cc4cnc5ccc(N[C@@H]6CCOC6)nn45)c3)cc2C(F)(F)F)CC1`, the growth was -75.5% (active).

Consider `c1ccc(C(=C(c2ccc(OCCN3CCCCC3)cc2)c2ccc(OCCN3CCCCC3)cc2)C2CCCC2)cc1`, for which the growth is -10.9% (active).

With `Cc1ccc(-c2cc(C(=O)N=Nc3c(O)[nH]c4ccccc34)c3ccccc3n2)cc1`, the growth was 66.2% (inactive).

As for `N#Cc1c(NC(=O)c2ccc(C(F)(F)F)cc2)sc2c1CCC(=O)C2`, the growth was -37.7% (active).

For `CCOC(=O)C1NN(c2ccc(S(N)(=O)=O)cc2)c2nc3nc(-c4cccs4)cc(-c4cccs4)c3c(=O)n21` (configuration not stated), the growth was 109% (inactive).

As to `Cc1ccc(-c2cc(C(=O)N=Nc3c(O)[nH]c4ccc(Br)cc34)c3ccccc3n2)cc1`, the growth is 86.1% (inactive).

In the case of `CC1(c2ccccc2)NC(=O)N(CC(=O)Nc2ccc(C(=O)/C=C/c3ccc(Cl)cc3)cc2)C1=O` (configuration not stated), the growth is 35.6% (inactive).

As for `O=C(N/N=C/c1ccc(-c2cccc([N+](=O)[O-])c2)o1)c1[nH]c2ccc(Br)cc2c1-c1ccccc1`, the growth is 38.7% (inactive).

`CN(C)c1ccc(/C=C/c2nc3ccccc3c(=O)n2CC(=O)Nc2ccc(Cl)cc2)cc1`: the growth was 25.4% (inactive).

On to `CCCSc1nc(NC2CC2)c(C#N)c(-c2ccc(OC)cc2)n1`, for which the growth is 84.6% (inactive).

For the molecule `C=C1CCC2C3(C)COC(c4c(F)cccc4F)OC3CCC2(C)C1CC(O)C1=CCOC1=O` (configuration not stated), the growth was 86% (inactive).

On to `O=C(N=Nc1c(O)[nH]c2ccc(Br)cc12)c1ccc2nc(-c3ccccc3)[nH]c2c1`, for which the growth is -61.9% (active).

In the case of `CS(=O)(=O)Nc1ccc(-c2ccc3c(c2)ncn3-c2ccc(NC(=O)Nc3ccc(Br)cc3)cc2)cc1`, the growth was -3.22% (active).

Regarding `COC1=C[C@@]23CCC(=O)N2CCc2cc4c(cc2[C@H]3[C@H]1OC(=O)C(C)(C)O)OCO4`, the growth was 89.2% (inactive).

Regarding `Cc1cc(C)nc(/N=C(\N)Nc2ccc(S(=O)(=O)Nc3nc(C)cc(C)n3)cc2)n1`, the growth was 104% (inactive).

`CC(=O)NS(=O)(=O)c1ccc(NC(=O)CSC2=NC(c3ccccc3)C(C(C)=O)=C(C)N2)cc1` (configuration not stated): the growth is 103% (inactive).

For the molecule `COc1cc2c3c(n(CCCNCCO)c(=O)c2cc1OC)-c1nc2c(cc1C3=O)OCO2`, the growth was 0.0851% (active).

For the molecule `C/C(=C\CC/C=C(\C)CC/C=C(\C)CC[C@@H](O)C(C)(C)O)CC/C=C(\C)CC[C@@H](O)C(C)(C)O`, the growth was 96.6% (inactive).

With `C=CC(=O)Nc1nc(-c2cccc(NS(=O)(=O)c3cccc4c(N(C)C)cccc34)c2)cs1`, the growth is 31.2% (inactive).

Turning to `O=C(Nc1ccc(Cl)c(C(F)(F)F)c1)c1cncc(C#Cc2cnc3ccc(N4CCOCC4)nn23)c1`, the growth is 11.1% (inactive).

For `O=C(c1ccccc1)n1ccc(-c2cc3cc(Br)ccc3oc2=O)n1`, the growth was 20% (inactive).

Take `Clc1ccc(/C=N/Nc2ncnc3sc4c(c23)CCN(Cc2ccccc2)C4)cc1`: the growth was -33.5% (active).

As for `Nc1cc(-c2cccc(C(=O)NCc3ccc4c(c3)OCO4)c2)ccn1`, the growth was 93.6% (inactive).
